Test results reported in PubChem BioAssay (NCI).
This is part of a sample that, as a whole, favours compounds with a hit. Of some 83,000 tested, about 20% had one in any assay.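 How to read the values: 0–100, growth inhibition (40 = 60% inhibited); 0, no net growth; -100 to 0, cell death (-40 = 40% of starting cells died; -100 = all dead).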 Values without a mark were called inactive. Calls of active or inactive are those of the source. How the source made its calls: active means growth percent below 10; inactive means the rest.

Experiments:
Assay in all cases: NCI-60 one-dose screen, 48 h (100 = growth as untreated, 0 = no growth, -100 = all killed)
Conditions in all cases: 10 µM unless noted
NCI-H23 lung = test system: NCI-H23 lung
NCI-H226 lung = test system: NCI-H226 lung
NCI-H322M lung = test system: NCI-H322M lung
HOP-62 NSCLC = test system: HOP-62 NSCLC
NCI-H460 lung = test system: NCI-H460 lung
A549/ATCC NSCLC = test system: A549/ATCC NSCLC
786-0 renal = test system: 786-0 renal
COLO 205 colon = test system: COLO 205 colon

SMILES	growth (NCI-H23 lung)	growth (NCI-H226 lung)	growth (NCI-H322M lung)	growth (HOP-62 NSCLC)	growth (NCI-H460 lung)	growth (A549/ATCC NSCLC)	growth (786-0 renal)	growth (COLO 205 colon)
NC(CSC(c1ccccc1)(c1ccccc1)c1ccccc1)C(=O)NCC(=O)O (configuration not stated)	86.3%	99.6%	47.9%	80%	95.2%	86.8%	71.3%	16.6%
Cc1c(C(N)=O)sc2c1c(=O)n(Cc1ccccc1)c1nnc(S(C)(=O)=O)n21	97.1%	96.2%	107%	78.8%	91.3%	102%	108%	93.8%
C/C=C/C/C=C/[C@H](C)C[C@H](O)[C@@H]1C[C@@H]2O[C@H]2/C=C/[C@@H]2OC(C)(C)O[C@H]2/C=C/C[C@H](C)CC(=O)O1	36.3%	30.5%	55.5%	41.6%	17.4%	24.7%	53.5%	61.1%
CCOc1ccc(N(C)c2ccc(/C=C/C3=[N+](C)c4ccccc4C3(C)C)cc2)cc1	4.67% (active)	54.2%	57%	12.3%	-50% (active)	9.51% (active)	2.71% (active)	-77% (active)
O=C(Nc1ccc(-n2cc(-c3ccncc3)c(-c3ccc(Cl)c(O)c3)n2)cc1)c1ccc(Cl)c(Cl)c1	45.7%	107%	97.1%	6.9% (active)	8.3% (active)	43.6%	-63.5% (active)	51.9%
C/C=C/C/C=C/[C@H](C)C[C@H](O)[C@@H]1C[C@@H]2O[C@H]2/C=C/[C@H](O)[C@@H](O)/C=C/C[C@H](C)CC(=O)O1	83%	87%	88.9%	89.6%	62.8%	71.8%	83.3%	109%
COC(=O)c1cc(O)c2cc3c(cc2c1-c1cc(OC)c(OC)c(OC)c1)OCO3	49.9%	50.6%	59.9%	28%	14.7%	45.1%	29.6%	5.08% (active)
COC(=O)C(C(=O)OC)C(Br)C(Br)C(Br)c1ccccc1 (configuration not stated)	108%	96.5%	113%	144%	108%	96%	96.3%	71.2%
N#Cc1c2ncccc2c2nnc3cc(Cl)c(Cl)cc3n12	88.6%	104%	100%	82.7%	100%	107%	108%	113%
O=C(/C(Br)=C/c1ccccc1)c1ccccc1	93.3%	110%	107%	80.3%	84.9%	78.6%	-90.5% (active)	-70.8% (active)
CCCCCCCCCCCC(=O)OC(C)C(=O)Nc1ccccc1 (configuration not stated)	98.9%	103%	95.3%	97.4%	104%	104%	94.7%	102%
COc1cc(-c2nn(-c3ccc(NC(=O)Nc4ccc(Cl)c(C(F)(F)F)c4)cc3)cc2-c2ccncc2)ccc1Cl	2.97% (active)	17.9%	39%	8.98% (active)	-51.7% (active)	11.9%	-52.3% (active)	-94% (active)
C=CC1CN2CCC1CC2C(O)c1ccnc2ccc(OC)cc12 (configuration not stated)	98.3%	91.9%	94.4%	79.8%	98.5%	97.3%	92%	106%
CCCCCCCCCCCCCCCCNC(=O)Nc1ccc(C)c(NC(=O)NCCCCCCCCCCCCCCCC)c1	111%	98.9%	108%	98%	103%	104%	118%	116%
BrCCCOc1ccc(Oc2ccc(OCCCBr)cc2)cc1	109%	99.6%	123%	108%	105%	94.7%	88.9%	134%
COc1cc(-c2nn(-c3ccc(NC(=O)c4ccc(Cl)c(C(F)(F)F)c4)cc3)cc2-c2ccncc2)ccc1Cl	18.7%	55.5%	55.9%	5.59% (active)	11.9%	29%	-84.5% (active)	-22.4% (active)
Oc1ccc(Br)cc1/C=N/NC(=S)NC12CC3CC(CC(C3)C1)C2	1.36% (active)	31.5%	36.5%	16.1%	2.18% (active)	8.34% (active)	54.8%	68%
Clc1ccc(I)c2ccccc12	106%	103%	95.3%	103%	112%	108%	93.4%	110%
CSc1nc(N)n2nccc2n1	107%	83.9%	102%	89.6%	104%	102%	97.2%	105%
CC(=O)/C(=C\c1c(-c2ccccc2)[nH]c2ccccc12)S(=O)(=O)c1ccccc1	-19.8% (active)	23.2%	43.1%	6.39% (active)	2.86% (active)	19.6%	9.85% (active)	12%
O=C(Nc1ccc(-n2cc(-c3ccncc3)c(-c3ccc(Cl)c(O)c3)n2)cc1)c1cc(C(F)(F)F)cc(C(F)(F)F)c1	63.8%	94.3%	116%	53.9%	36.7%	52.2%	38.4%	70.1%
O=C1C=C(OCC=C(C(F)(F)F)C(F)(F)F)c2ccccc2C1=O	19.1%	14.7%	90.5%	66.6%	59%	82.9%	-19.8% (active)	52.7%
CCCCS(=O)(=O)c1cc(Nc2ccc(O)c3c2C(=O)c2ccccc2C3=O)ccc1C	45.7%	87.8%	27.6%	72.5%	14.9%	28.3%	87.1%	70.7%
CC(C)(C)c1ccc(OCCOC(=O)CBr)cc1	98.7%	102%	120%	99.1%	102%	105%	103%	89.1%
COc1cc2cn3c4ccc(O)cc4[nH]c(=O)c3c2cc1OC	-6.02% (active)	8.14% (active)	1.3% (active)	4.45% (active)	-55.7% (active)	10.6%	1.09% (active)	-19.5% (active)
CC(=O)N1CCN(CCNC(=O)n2cc(-c3ccncc3)c(-c3ccc(O)c(Cl)c3)n2)CC1	109%	112%	141%	106%	103%	100%	113%	119%
CCCCCCCCCCCCCCCCNC(=S)N/N=C/c1ccc(OC)cc1	103%	98.6%	108%	117%	104%	96.1%	95.3%	115%
C=CCC(CCC(CC=C)C(=O)OCC)C(=O)OCC (configuration not stated)	108%	104%	83.3%	103%	105%	106%	98.5%	110%
CNc1ccc(Nc2ccc(S(=O)(=O)O)cc2)c2c1C(=O)c1ccccc1C2=O	106%	96.6%	112%	125%	108%	92%	103%	118%
